Assay results taken from PubChem BioAssay AID1671192 (National Center for Advancing Translational Sciences (NCATS), 2021).
Inconclusive results are not listed. Calls of active or inactive are those of the source. The call rests on the fitted dose curve; in most records, active means well fitted curve in the direction sought with a large enough effect; inconclusive means small, poorly fitted or top-dose-only effect, or another doubt; inactive means no such curve, though single readings can be large or run the other way.

Target: Polyunsaturated fatty acid lipoxygenase ALOX15 (Homo sapiens) (UniProt P16050)
Sequence (P16050 whole entry, looked up): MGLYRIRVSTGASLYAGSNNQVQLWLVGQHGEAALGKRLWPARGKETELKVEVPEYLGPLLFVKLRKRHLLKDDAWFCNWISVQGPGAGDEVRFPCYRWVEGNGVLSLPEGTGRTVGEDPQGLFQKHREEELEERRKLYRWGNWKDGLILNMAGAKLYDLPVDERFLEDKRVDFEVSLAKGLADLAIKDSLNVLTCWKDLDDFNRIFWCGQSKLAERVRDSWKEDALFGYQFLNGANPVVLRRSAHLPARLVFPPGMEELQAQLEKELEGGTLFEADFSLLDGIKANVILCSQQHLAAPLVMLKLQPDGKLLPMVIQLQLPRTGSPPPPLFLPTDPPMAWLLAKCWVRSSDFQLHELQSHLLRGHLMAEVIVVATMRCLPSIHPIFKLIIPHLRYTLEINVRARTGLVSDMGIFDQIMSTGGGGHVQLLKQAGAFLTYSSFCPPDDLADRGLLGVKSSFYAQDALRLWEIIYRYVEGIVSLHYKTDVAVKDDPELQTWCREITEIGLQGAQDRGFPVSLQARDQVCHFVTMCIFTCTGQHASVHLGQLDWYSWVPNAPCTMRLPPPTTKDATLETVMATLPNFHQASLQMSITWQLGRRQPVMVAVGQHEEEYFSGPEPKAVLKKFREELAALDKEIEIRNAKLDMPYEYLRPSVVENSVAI
Assay: Counterscreen qHTS for inhibitors of human arachidonate 12S-lipoxygenase (ALOX12): ALOX15 Assay
Conditions: purified ALOX15 enzyme activity; series mostly up to 110 µM
Summary of the method: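 Purified human ALOX15 (15hLO-1) at 40 nM in 25 mM HEPES, 0.01% Triton X-100, pH 7.5, preincubated with compound 15 min at RT. Then 50 uM arachidonic acid for 30 min; hydroperoxide detected by Fe-xylenol orange as the 573/405 nm absorbance ratio.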

Structure (SMILES)	outcome
O=C(O)CCCC(=O)N1Cc2ccccc2CC2(CCCN(Cc3ccccn3)C2)C1 (stereo not drawn)	inactive
Cn1nc(C2CCNC2)c2c(C(=O)NCc3ccc(F)cc3)cc(C3CC3)nc21 (stereo not drawn)	inactive
CN1CC(=O)N(C2CCNC2)Cc2c(NC3CCCC3)ncnc21 (stereo not drawn)	inactive
Cc1ccc(CN2CC3(Cc4ccccc4NC3=O)C2)cc1	inactive
O=C1NC2(Cc3ccccc31)CN(C(=O)c1ccccc1F)C2	inactive
CCOc1ccc(CN2CCC3(Cc4ccccc4CNC3=O)C2)cc1 (stereo not drawn)	inactive
CCOCCNc1ncnc2c1CN(C1CCCNC1)C(=O)CN2C (stereo not drawn)	inactive
CN1CC(=O)N(c2ccc(Cl)cc2)Cc2c(NCC3CC3)ncnc21	inactive
O=C1NCc2ccccc2CC12CCN(Cc1cccc(F)c1F)C2 (stereo not drawn)	inactive
O=C1NC(=NC2CCCC2)C2(CCCN(Cc3ccsc3)C2)N1c1cc(F)cc(F)c1 (stereo not drawn)	inactive
NCc1cccc(-c2ccsc2)c1	inactive
CCOC(=O)N1CCC(NC)CC1	inactive
CN(C)CCC(=O)N1Cc2ccccc2CC2(CCCCN2CC2CCOCC2)C1 (stereo not drawn)	inactive
Cc1ccc(CCN2CCC3(Cc4ccccc4CNC3=O)C2)cc1 (stereo not drawn)	inactive
CCc1ccc(CN2CCCC23Cc2ccccc2CNC3=O)cc1 (stereo not drawn)	inactive
O=C(O)c1cccc(-c2ccsc2)c1	inactive
COc1cccc(N2C(=O)NC(=NC3CCCC3)C23CCCN(CC2CC2)C3)c1 (stereo not drawn)	inactive
O=C(c1ccccc1)N1CCCC2(CC(c3cccnc3)=NO2)C1 (stereo not drawn)	inactive
CC(=O)Nc1ccc(CN2CC3(C2)C(=O)Nc2ccccc23)cc1	inactive

Structure (SMILES)	outcome
O=C1NCc2ccccc2CC12CCCN2Cc1cccc(OC(F)(F)F)c1 (stereo not drawn)	inactive
CCc1ccc(CN2CCC3(CC2)Cc2ccccc2CNC3=O)s1	inactive
C[S+](=O)([O-])N1Cc2ccccc2OC2(CCN(C(=O)c3ccc(N)nc3)CC2)C1	inactive
CCC(=O)N1Cc2ccccc2CC2(CCCCN2CC2CCNC2)C1 (stereo not drawn)	inactive
Cc1ccc(-c2cccc(CN3CCCC(c4nc5ccc(F)cc5c(=O)[nH]4)C3)c2)c(C)c1 (stereo not drawn)	inactive
O=C1NCc2ccccc2CC12CCCN2Cc1ccsc1 (stereo not drawn)	inactive
CNCc1ccccc1OC(F)(F)F	inactive
COc1ccc(CC(=O)N2Cc3ccccc3CC3(CCCN(C)C3)C2)cc1 (stereo not drawn)	inactive
CN1CC(=O)N(C2CCCNC2)Cc2c1ncnc2N1CCc2ccccc2C1 (stereo not drawn)	inactive
O=C(C1CCCC1)N1Cc2ccccc2CC2(CCN(Cc3cccnc3)C2)C1 (stereo not drawn)	inactive
COc1ccc(CNc2ncnc3c2CN(C2CCCNC2)C(=O)CN3C)cc1 (stereo not drawn)	inactive
CCCN1CCCC12Cc1ccccc1CN(C(=O)CCCC(=O)O)C2 (stereo not drawn)	inactive
Cc1noc(C)c1C(=O)N1Cc2ccccc2CC2(CCN(C)C2)C1 (stereo not drawn)	inactive
COc1ccc(C(=O)N2CCc3nc(C4CC4)nc(-c4ccc(Cl)cc4)c3C2)cc1	inactive
CCC(=O)N1Cc2ccccc2CC2(CCN(CC3CCNCC3)CC2)C1	inactive
CN1CC(=O)N(C2CCCNCC2)Cc2c(NCC(C)(C)C)ncnc21 (stereo not drawn)	inactive
CN1CCCC2(Cc3ccccc3CN(C(=O)c3ccc(Cl)cc3)C2)C1 (stereo not drawn)	inactive
C[S+](=O)([O-])N1CCCC(c2nnc3n2CCNC3)C1 (stereo not drawn)	inactive
O=C1Nc2ccccc2C12CCN(S(=O)(=O)c1ccccc1)C2 (stereo not drawn)	inactive
